{"source": "ChEMBL document CHEMBL1961873", "about": "“Compounds: GSK PKIS; Assays: Nanosyn kinase panel” (2012)", "note": "Several values for one entry are separate records, joined by “and”; a condition that tells them apart may be missing. Identical values can stand only once.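 Further: values are mean inhibition of PTK5 (FRK) kinase activity from the GSK PKIS screening set.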"}
{"target": "Tyrosine-protein kinase FRK (Homo sapiens) (UniProt P42685)", "sequence (P42685 whole entry)": "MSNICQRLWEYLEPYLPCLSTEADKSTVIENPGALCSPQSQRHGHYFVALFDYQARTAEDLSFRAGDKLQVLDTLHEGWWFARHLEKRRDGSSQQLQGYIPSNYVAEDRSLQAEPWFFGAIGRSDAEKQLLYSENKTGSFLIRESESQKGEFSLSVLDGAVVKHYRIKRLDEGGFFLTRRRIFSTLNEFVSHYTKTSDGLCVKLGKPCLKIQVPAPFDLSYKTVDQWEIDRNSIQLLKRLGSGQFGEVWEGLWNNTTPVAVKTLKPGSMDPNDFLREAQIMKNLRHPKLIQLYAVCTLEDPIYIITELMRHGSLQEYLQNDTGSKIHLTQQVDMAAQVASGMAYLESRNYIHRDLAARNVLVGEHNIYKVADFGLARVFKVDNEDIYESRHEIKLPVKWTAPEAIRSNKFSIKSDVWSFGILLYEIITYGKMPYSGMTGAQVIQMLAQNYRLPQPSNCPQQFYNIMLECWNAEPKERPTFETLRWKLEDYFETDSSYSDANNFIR", "conditions": "at 0.1 µM"}
{"smiles": "Cc1nnc(-c2cccc(-c3ccc(C(=O)NCC4CC4)cc3)c2)o1", "inhibition": "1.96%"}
{"smiles": "N#Cc1ccc2c(-c3ccnc(NC4CC4)n3)c(-c3ccc(F)cc3)nn2c1", "inhibition": "1.44%"}
{"smiles": "O=C(O[C@H]1CN[C@H](C#Cc2cc3ncnc(Nc4ccc(OCc5cccc(F)c5)c(Cl)c4)c3s2)C1)N1CCOCC1", "inhibition": "3.74%"}
{"smiles": "COc1c(C(N)=O)cc(-c2ccc(Cl)cc2)cc1-c1ccc(S(N)(=O)=O)cc1", "inhibition": "2.55%"}
{"smiles": "Cc1ccc(-c2cc3c(NC(=O)C4CC4)ncnc3o2)cc1", "inhibition": "2.14%"}
{"smiles": "COc1cccc(Nc2nccc(-c3cnn4ncccc34)n2)c1", "inhibition": "0.08%"}
{"smiles": "NS(=O)(=O)c1cccc(N/C=C2\\C(=O)Nc3ccccc32)c1", "inhibition": "3.47%"}
{"smiles": "c1ccc(-c2n[nH]cc2-c2ccnc(-c3ccc(OCCn4ccnc4)cc3)c2)nc1", "inhibition": "1.69%"}
{"smiles": "CS(=O)(=O)Nc1ccc(-c2ccc3c(NC(=O)C4CC4)n[nH]c3c2)cc1", "inhibition": "1.21%"}
{"smiles": "CCOc1ccc2c(-c3ccnc(Nc4cc(OC)cc(C(F)(F)F)c4)n3)cnn2n1", "inhibition": "-0.17%"}
{"smiles": "COC(=O)Nc1nc2cc(Oc3ccc(NC(=O)Nc4ccccc4)cc3)ccc2[nH]1", "inhibition": "1.73%"}
{"smiles": "CCS(=O)(=O)c1ccc(OC)c(Nc2ncc(-c3cccc(F)c3)o2)c1", "inhibition": "10.5%"}
{"smiles": "CC(C)c1ccc(-c2cc(-c3c[nH]nc3-c3ccccn3)ccn2)cc1", "inhibition": "-0.8%"}
{"smiles": "CN1CCN(Cc2ccc(-c3cc4ncnc(Nc5ccc(OCc6cccc(F)c6)c(Cl)c5)c4s3)o2)CC1", "inhibition": "2.16% and 3.11%"}
{"smiles": "NS(=O)(=O)c1ccc(N/N=C2\\C(=O)Nc3cccc(CCc4ccncc4)c32)cc1", "inhibition": "-0.74%"}
{"smiles": "Cc1cc(O)cc(C)c1/C=C/c1cncc(C(N)=O)c1", "inhibition": "2.65%"}
